# In PMC7862700, “An all-to-all approach to the identification of sequence-specific readers for epigenetic DNA modifications on cytosine”:
# How the values were obtained:
# Assay in all cases: DAPPL (digital affinity profiling via proximity ligation, sequencing); 10 mM Tris-HCl pH 7.5, 50 mM NaCl, 1 mM DTT, 4% glycerol, room temperature, 30 min; GST-TFs on glutathione beads, 16-mer random dsDNA library, 0.1% formaldehyde crosslink after washing; high values mean tight binding
# Conditions in all cases: protein: recombinant; tags: N-terminal GST; dsDNA, one strand shown
# FLI1 = target: T1, FLI1 (Homo sapiens, UniProt Q01543 1-452)
# T1 sequence: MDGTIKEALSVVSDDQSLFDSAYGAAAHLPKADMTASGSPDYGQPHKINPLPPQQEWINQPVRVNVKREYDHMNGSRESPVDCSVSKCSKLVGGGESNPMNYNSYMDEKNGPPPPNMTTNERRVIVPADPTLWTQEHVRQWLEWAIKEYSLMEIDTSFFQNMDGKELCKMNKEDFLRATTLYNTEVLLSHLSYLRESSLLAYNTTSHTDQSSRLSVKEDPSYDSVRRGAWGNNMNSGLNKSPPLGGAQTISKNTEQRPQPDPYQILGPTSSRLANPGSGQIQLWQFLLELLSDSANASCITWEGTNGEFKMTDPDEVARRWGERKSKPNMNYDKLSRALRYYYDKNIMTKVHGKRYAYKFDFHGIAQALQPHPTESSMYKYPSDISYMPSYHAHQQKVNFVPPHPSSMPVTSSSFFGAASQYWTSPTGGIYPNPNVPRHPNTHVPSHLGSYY
# Outline: (§1)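 Binding signal is defined as a hexamer's read frequency for one factor over its frequency for the tag-only sample. To obtain reads, GST-fused human transcription factors were expressed in yeast, captured on glutathione beads, barcoded with DNA and pooled with that sample. Pools met 200 nmole of a 16-mer random double-stranded DNA library in Tris/NaCl/DTT/glycerol buffer for 30 min at room temperature before washing, 0.1% formaldehyde crosslinking, proximity ligation (BsaI/T4 ligase, 1 h, 37 °C), PCR and Illumina NextSeq500 sequencing.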
# GABPA = target: T2, GABPA (Homo sapiens, UniProt Q06546 1-454)
# T2 sequence: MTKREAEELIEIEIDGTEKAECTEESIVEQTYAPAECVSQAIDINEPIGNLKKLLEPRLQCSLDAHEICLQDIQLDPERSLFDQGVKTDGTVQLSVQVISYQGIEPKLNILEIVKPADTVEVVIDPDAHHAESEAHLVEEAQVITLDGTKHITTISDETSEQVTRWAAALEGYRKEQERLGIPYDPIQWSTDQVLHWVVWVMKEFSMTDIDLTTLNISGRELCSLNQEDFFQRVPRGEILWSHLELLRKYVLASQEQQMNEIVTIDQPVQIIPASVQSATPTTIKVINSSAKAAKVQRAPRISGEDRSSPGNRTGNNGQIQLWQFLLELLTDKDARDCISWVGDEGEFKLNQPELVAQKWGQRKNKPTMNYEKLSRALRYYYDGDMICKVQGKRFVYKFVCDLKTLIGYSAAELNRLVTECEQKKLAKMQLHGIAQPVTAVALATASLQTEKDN
# Outline: as §1
# ERG = target: T3, ERG (Homo sapiens, UniProt P11308 1-479)
# T3 sequence: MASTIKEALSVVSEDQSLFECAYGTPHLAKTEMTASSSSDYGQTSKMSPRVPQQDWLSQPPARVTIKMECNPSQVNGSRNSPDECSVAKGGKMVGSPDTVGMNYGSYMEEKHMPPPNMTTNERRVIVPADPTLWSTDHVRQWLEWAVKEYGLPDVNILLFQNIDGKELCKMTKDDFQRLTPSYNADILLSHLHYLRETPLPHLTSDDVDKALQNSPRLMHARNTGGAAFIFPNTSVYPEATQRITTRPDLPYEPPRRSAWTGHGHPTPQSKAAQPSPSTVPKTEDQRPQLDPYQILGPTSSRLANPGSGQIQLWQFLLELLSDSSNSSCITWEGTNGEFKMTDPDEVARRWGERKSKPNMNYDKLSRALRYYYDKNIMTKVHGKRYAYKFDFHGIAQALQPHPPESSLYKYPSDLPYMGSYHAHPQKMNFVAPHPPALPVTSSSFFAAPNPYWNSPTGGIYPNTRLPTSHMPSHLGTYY
# Outline: as §1
# ELF1 = ELF1 (Homo sapiens, UniProt P32519 1-619)
# Sequence of ELF1 (P32519 whole entry): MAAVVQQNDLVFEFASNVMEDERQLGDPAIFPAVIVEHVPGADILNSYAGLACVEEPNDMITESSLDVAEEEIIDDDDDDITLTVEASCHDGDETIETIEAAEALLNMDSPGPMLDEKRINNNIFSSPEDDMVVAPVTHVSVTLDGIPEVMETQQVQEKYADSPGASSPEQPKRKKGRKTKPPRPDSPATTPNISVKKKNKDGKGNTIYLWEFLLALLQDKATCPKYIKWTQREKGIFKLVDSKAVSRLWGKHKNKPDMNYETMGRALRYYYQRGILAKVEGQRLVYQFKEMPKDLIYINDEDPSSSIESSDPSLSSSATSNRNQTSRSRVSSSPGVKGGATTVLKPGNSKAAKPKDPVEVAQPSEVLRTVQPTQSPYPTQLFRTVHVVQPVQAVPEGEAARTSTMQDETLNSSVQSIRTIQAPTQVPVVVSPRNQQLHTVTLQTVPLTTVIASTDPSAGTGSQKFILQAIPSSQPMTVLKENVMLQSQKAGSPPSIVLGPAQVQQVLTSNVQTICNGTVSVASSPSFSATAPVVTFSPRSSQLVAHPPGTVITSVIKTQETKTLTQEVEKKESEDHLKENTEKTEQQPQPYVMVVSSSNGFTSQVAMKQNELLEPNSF
# Outline: as §1
# EHF = target: T4, EHF (Homo sapiens, UniProt Q9NZC4 1-300)
# T4 sequence: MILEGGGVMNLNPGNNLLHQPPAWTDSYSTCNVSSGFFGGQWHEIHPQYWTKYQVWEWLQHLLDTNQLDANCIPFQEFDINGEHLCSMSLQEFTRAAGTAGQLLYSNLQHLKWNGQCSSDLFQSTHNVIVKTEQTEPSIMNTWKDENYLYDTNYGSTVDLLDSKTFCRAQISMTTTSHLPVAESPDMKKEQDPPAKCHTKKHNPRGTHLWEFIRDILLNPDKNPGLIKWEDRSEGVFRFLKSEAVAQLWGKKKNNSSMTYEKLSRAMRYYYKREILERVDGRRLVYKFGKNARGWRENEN
# Outline: as §1
# SPI1 = SPI1 (Homo sapiens, UniProt P17947 1-270)
# Outline: as §1
# SPIB = SPIB (Homo sapiens, UniProt Q01892 1-262)
# Sequence of SPIB (Q01892 whole entry): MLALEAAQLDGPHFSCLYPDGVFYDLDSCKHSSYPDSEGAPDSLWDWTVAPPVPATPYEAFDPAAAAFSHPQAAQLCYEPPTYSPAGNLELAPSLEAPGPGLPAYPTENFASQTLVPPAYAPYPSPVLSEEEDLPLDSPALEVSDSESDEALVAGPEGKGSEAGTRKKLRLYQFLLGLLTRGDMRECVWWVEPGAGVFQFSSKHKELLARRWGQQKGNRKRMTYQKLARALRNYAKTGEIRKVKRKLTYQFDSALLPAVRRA
# Outline: as §1
# ELK3 = target: T5, ELK3 (Homo sapiens, UniProt P41970 1-407)
# T5 sequence: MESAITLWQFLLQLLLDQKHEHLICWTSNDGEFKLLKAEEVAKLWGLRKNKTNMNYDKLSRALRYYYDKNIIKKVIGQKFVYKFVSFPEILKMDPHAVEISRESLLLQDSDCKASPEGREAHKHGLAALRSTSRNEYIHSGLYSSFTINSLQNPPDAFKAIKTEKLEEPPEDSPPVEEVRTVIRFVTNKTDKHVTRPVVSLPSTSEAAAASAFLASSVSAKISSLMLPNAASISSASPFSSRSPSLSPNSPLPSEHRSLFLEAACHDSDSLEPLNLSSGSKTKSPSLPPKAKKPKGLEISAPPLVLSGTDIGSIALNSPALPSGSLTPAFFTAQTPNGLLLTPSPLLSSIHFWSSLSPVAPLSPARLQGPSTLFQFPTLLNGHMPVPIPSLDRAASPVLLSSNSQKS
# Outline: as §1
# FEV = target: T6, FEV (Homo sapiens, UniProt Q99581 1-238)
# T6 sequence: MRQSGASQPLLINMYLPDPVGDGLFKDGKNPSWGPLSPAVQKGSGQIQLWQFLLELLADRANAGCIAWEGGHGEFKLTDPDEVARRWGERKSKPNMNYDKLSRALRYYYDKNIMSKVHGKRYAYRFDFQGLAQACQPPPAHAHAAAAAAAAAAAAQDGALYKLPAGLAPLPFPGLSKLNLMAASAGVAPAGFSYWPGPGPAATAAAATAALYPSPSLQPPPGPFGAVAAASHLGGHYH
# Outline: as §1
# ETV5 = ETV5 (Homo sapiens, UniProt P41161 1-510)
# Sequence of ETV5 (P41161 whole entry): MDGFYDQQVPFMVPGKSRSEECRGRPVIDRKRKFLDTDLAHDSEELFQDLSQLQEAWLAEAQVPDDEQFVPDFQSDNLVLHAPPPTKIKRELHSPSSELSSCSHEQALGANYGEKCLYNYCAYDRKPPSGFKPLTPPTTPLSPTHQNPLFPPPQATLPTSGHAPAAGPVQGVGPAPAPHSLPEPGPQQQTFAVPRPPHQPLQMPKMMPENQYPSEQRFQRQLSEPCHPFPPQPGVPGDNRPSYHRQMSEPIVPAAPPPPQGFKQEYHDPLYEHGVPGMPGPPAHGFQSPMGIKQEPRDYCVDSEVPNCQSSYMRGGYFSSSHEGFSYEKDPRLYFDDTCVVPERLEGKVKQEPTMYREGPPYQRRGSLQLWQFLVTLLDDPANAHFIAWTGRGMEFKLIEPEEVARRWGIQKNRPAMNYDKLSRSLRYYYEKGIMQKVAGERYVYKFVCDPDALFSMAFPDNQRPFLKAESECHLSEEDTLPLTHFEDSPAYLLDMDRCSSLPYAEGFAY
# Outline: as §1
# SPIC = target: T7, SPIC (Homo sapiens, UniProt Q8N5J4 1-248)
# T7 sequence: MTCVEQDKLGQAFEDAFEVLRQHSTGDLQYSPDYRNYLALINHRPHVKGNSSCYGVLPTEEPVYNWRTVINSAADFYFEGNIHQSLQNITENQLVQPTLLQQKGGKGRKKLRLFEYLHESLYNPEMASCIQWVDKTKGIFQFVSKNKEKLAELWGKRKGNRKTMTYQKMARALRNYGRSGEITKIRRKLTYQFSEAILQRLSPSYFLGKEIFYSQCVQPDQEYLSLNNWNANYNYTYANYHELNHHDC
# Outline: as §1
# ELF4 = ELF4 (Homo sapiens, UniProt Q99607 1-663)
# Sequence of ELF4 (Q99607 whole entry): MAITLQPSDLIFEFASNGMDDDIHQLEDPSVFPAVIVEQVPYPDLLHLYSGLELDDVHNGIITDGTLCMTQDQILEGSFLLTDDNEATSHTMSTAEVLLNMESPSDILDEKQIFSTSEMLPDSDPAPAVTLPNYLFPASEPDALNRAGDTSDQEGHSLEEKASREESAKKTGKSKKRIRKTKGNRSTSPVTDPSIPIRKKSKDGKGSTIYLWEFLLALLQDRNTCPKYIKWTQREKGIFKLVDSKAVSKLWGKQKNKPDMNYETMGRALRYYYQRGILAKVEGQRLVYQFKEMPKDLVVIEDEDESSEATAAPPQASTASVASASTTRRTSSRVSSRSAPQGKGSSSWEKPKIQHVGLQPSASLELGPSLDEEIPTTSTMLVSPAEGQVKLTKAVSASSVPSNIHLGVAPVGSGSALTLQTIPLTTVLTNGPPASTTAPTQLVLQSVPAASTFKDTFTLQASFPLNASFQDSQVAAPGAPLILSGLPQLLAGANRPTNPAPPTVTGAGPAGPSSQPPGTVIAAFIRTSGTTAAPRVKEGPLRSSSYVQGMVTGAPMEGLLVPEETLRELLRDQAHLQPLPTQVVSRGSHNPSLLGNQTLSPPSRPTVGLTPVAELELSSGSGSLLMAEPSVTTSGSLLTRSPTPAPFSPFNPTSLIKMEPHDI
# Outline: as §1
# ERF = target: T8, ERF (Homo sapiens, UniProt P50548 1-548)
# T8 sequence: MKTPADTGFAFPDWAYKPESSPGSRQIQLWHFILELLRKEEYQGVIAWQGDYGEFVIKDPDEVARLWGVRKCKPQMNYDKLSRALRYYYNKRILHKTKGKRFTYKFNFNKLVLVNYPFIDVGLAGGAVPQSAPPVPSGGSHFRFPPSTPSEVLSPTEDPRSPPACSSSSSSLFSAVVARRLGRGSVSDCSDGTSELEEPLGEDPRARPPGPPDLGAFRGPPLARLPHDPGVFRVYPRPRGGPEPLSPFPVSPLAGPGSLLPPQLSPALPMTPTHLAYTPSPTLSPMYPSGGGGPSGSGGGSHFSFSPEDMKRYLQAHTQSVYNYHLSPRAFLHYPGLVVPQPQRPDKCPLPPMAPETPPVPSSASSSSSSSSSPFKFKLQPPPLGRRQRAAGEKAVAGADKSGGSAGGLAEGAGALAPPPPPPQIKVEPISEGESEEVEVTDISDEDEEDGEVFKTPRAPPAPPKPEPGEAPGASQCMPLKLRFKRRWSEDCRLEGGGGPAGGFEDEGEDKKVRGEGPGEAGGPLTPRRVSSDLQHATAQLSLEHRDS
# Outline: as §1
# ETV3L = target: T9, ETV3L (Homo sapiens, UniProt Q6ZN32 1-361)
# T9 sequence: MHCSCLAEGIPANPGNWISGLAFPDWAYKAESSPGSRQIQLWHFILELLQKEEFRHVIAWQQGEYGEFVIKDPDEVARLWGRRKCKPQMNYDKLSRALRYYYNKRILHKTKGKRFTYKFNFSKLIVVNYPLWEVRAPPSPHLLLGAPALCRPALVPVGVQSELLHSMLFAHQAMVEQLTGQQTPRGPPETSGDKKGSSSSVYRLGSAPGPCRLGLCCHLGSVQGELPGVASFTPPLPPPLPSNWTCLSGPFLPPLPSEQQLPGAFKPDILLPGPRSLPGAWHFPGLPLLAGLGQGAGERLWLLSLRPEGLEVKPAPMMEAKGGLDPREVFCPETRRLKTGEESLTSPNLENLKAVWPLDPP
# Outline: as §1
# ETS2 = target: T10, ETS2 (Homo sapiens, UniProt P15036 1-469)
# T10 sequence: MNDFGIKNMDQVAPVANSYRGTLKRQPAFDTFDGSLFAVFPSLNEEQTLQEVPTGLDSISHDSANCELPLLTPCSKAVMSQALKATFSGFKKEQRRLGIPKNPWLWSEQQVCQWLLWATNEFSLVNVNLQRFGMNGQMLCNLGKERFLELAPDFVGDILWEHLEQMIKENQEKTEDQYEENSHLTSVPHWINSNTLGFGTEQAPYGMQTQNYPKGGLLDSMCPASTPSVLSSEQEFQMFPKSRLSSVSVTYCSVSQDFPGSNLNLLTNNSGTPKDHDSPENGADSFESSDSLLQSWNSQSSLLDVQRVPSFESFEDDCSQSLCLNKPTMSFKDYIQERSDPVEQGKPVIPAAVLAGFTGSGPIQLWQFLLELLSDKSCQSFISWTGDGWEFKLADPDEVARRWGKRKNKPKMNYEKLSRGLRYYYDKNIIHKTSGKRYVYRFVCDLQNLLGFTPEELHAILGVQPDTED
# Outline: as §1
# ETV6 = ETV6 (Homo sapiens, UniProt P41212 1-452)
# Sequence of ETV6 (P41212 whole entry): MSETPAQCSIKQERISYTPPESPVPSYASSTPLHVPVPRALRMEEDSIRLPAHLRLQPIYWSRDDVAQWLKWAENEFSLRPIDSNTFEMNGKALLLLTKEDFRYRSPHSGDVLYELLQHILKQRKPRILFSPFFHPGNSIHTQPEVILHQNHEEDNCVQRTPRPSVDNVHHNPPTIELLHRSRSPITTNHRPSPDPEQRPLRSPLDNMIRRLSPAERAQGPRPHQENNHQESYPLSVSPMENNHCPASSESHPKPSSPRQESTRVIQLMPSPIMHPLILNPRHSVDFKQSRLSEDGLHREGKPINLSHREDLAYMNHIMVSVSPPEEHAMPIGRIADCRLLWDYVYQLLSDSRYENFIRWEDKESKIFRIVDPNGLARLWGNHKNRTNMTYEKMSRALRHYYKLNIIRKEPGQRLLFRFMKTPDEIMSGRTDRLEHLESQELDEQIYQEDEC
# Outline: as §1
sequence,measurement,setting,value
CAGCTA,binding signal,FLI1,"1.1 fold enrichment (6-mer frequency, TF over GST control)"
same,binding signal,GABPA,"1.06 fold enrichment (6-mer frequency, TF over GST control)"
same,binding signal,ERG,"1.03 fold enrichment (6-mer frequency, TF over GST control)"
same,binding signal,ELF1,"1.07 fold enrichment (6-mer frequency, TF over GST control)"
same,binding signal,EHF,"1.05 fold enrichment (6-mer frequency, TF over GST control)"
same,binding signal,SPI1,"1.03 fold enrichment (6-mer frequency, TF over GST control)"
same,binding signal,SPIB,"1.04 fold enrichment (6-mer frequency, TF over GST control)"
same,binding signal,ELK3,"1.02 fold enrichment (6-mer frequency, TF over GST control)"
same,binding signal,FEV,"1.02 fold enrichment (6-mer frequency, TF over GST control)"
same,binding signal,ETV5,"1.01 fold enrichment (6-mer frequency, TF over GST control)"
same,binding signal,SPIC,"1.07 fold enrichment (6-mer frequency, TF over GST control)"
same,binding signal,ELF4,"1.03 fold enrichment (6-mer frequency, TF over GST control)"
same,binding signal,ERF,"1.08 fold enrichment (6-mer frequency, TF over GST control)"
same,binding signal,ETV3L,"1.05 fold enrichment (6-mer frequency, TF over GST control)"
same,binding signal,ETS2,"1.06 fold enrichment (6-mer frequency, TF over GST control)"
same,binding signal,ETV6,"1.01 fold enrichment (6-mer frequency, TF over GST control)"
